This note sets out measurements from PMC12136788.

Positions count from the first letter of the chain named. In all, about 5,800 sequences were measured (“enrichment r”: median about 0.68, highest 2% from about 11 on). Only a selection was taken, and the highest values are over-represented in it overall.

T1: UNK ZnF1-6 (called full-length) (human, UniProt Q9C0B0 30-357)
T1 sequence: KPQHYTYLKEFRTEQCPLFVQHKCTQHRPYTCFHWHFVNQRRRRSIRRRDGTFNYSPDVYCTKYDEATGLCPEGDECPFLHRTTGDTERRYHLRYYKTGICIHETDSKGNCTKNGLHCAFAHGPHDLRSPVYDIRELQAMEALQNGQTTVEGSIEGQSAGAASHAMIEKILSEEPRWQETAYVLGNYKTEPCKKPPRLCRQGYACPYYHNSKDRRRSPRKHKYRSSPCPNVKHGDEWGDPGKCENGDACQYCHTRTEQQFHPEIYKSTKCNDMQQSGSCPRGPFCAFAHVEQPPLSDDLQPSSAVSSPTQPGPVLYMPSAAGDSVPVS

B1: chr10:100209595:100209696:-|CDS|ENSG00000213341|unk|FALSE|unique (ssRNA)
RNA: GGGAGUUCUACAGUCCGACGAUCACUUCUUUCAGAGACAGGAAUUUCUCUGGAUCCUCGGAAACCAGCCUCUCAAUGUGUUCUAGAUGGAGUUGUAAGAAAAUUAAUUAUAAUAUCCCUAGAGUAUGUGAAAUCUAGAGGGAUCAACAGAGGAUUGAGCAUCA
B2: chr8:116643852:116643953:-|3pUTR|ENSG00000147677|unk|FALSE|unique (ssRNA)
RNA: GGGAGUUCUACAGUCCGACGAUCUGUUGUGAAUGAGGAAUUAGGAAUUAGGAGAAUGGUAGUACAUUGGGAAAAACAUAUUUUAGUAAUUUUUAUAUUUUAAAGAUAAUCACAGAUUUUGCUGUUUGUGCAUCACCAAAAUCACAACAGAGGAUUGAGCAUCA
B3: chr5:132541444:132541810:-|three_prime_utr|ENSG00000113525|control|control|control (ssRNA)
RNA: GGGAGUUCUACAGUCCGACGAUCAAAUUGAUAUACUUUUUUCUUAUUUAACUUAACAUUCUGUAAAAUGUCUGUUAACUUAAUAGUAUUUAUGAAAUGGUUAAGAAUUUGGUAAAUUAGUAUUUAUUUAAUGUUAUGUUGUGUCAACAGAGGAUUGAGCAUCA
B4: chr8:80637648:80637749:-|3pUTR|ENSG00000164684|unk|FALSE|unique (ssRNA)
RNA: GGGAGUUCUACAGUCCGACGAUCUGCGCUUAGCUGCAAAGUGCCUGUCAGCAGCUCCAGGCACCAACAAGGUGCCCUUUUAUUAGACAAUUCCUGCCCGAACAUAACCAUAUUGCAGAUGAAAAUUUUCAAUAGAGAAUGACACAACAGAGGAUUGAGCAUCA
B5: chr6:98868534:98874277:-|three_prime_utr|ENSG00000112234|control|control|control (ssRNA)
RNA: GGGAGUUCUACAGUCCGACGAUCAUUAAAAUUAAUGUGCUUUGUUGGGGUUUAAUUUUGGGAUUGGUUUUGGGUUUUGUUUUUAGUUGUUUUAAUGGUAAGAAUUAAGACAUUUGUAGAUUUUAAAGAAAAAUAUGAAAUUGUCAACAGAGGAUUGAGCAUCA
B6: chr12:81257974:81259660:-|three_prime_utr|ENSG00000139220|control|control|control (ssRNA)
RNA: GGGAGUUCUACAGUCCGACGAUCAUGACUUAUUAAAAGCUGAAAAAUGUGAUUUUUGGGGGGAGUCAGAUAUUACAUUUGAUUAGUUUACUACAAAUUGUAAUAAAAUGCUUAAGUCAUUUGAAUAAUAAACAUCAUCUACAUCAACAGAGGAUUGAGCAUCA
B7: chr16:11872726:11872856:-|3pUTR|ENSG00000103342|msi1_unk|FALSE|overlapping (ssRNA)
RNA: GGGAGUUCUACAGUCCGACGAUCACAUAAUUGCCUACAAUAAUGAAAACCUACAGGAAUUUUUUUAUUUUUCAUUUUCCCCUUAGGCAUAUUUAGUAUUUUUCCCCCAGGCAGAUCAUUCUGAGUGUGCGAGUGUGUGUGCACCAACAGAGGAUUGAGCAUCA
B8: chr8:116643852:116643953:-|3pUTR|ENSG00000147677|unk|total|mutant (ssRNA)
RNA: B2 RNA with U41C, A42C, U48C, A49C, U59C, A60C, U83C, A84C
B9: chr9:83661418:83661519:-|3pUTR|ENSG00000135018|msi1|FALSE|unique (ssRNA)
RNA: GGGAGUUCUACAGUCCGACGAUCUAUAGUUGGGUGACCAGAUUUUGUCCUGCAUCUGUCCAGUUUAUUUGCUUUUUAAACAUUAGCCUAUGGUAGUAAUUUAUGUAGAAUAAAAGCAUUAAAAAGAAGCAAAUCAUUUGCACUCAACAGAGGAUUGAGCAUCA
B10: chr1:56708525:56708626:+|3pUTR|ENSG00000162409|unk|FALSE|unique (ssRNA)
RNA: GGGAGUUCUACAGUCCGACGAUCACCUUUCUCAAAUUCUUUUUGCCUCUAUUUAUUUUUGCAUUUCACCAACAGUGAUAAAAUAGUUAAAUGAAACAAAGCAAAGUAUCAACAGUCCCUUAAAUGAGAAUCCUUAUCUUUGAUCAACAGAGGAUUGAGCAUCA
B11: chr12:48145849:48145950:+|3pUTR|ENSG00000152556|msi1|FALSE|unique (ssRNA)
RNA: GGGAGUUCUACAGUCCGACGAUCCAUGACCAGUUCUGGCCAGGAGCUGGAGGAGCAGGCAGUGGGUGGGAGCUCCUUUUAGGUAGAAUUUAACAUGACUUCUGCCCCAGCUUUAUCUGUCACACAAGGCUGGGCACCUCUAGUCAACAGAGGAUUGAGCAUCA
B12: chr1:165890246:165890361:+|CDS|ENSG00000143179|unk|FALSE|unique (ssRNA)
RNA: GGGAGUUCUACAGUCCGACGAUCCUCCUGGGGCAGAAUGAGGUGGACUAUCGCCAGAAGCAGGUGGUCAUCCUGAGCCAGGAUAGCUUCUACCGUGUCCUUACCUCGGAGCAGAAGGCCAAAGCCCUGAAGGGCCAGUUCAACCAACAGAGGAUUGAGCAUCA
B13: chr2:96875881:96876275:-|three_prime_utr|ENSG00000168754|control|control|control (ssRNA)
RNA: GGGAGUUCUACAGUCCGACGAUCUCGCCCACCCCUCAGCCCUCCUCCCAGCCAUCUCCUCUUCCCUAAGGCCUCUGUCUCCAUAGCUCUGGUUUCCCUGGGCCUCAGUCCUCCCCACCCUCCUUCCUCUGUCUCCCUGUCACUCAACAGAGGAUUGAGCAUCA
B14: chr5:95604386:95604487:+|3pUTR|ENSG00000164291|msi1|total|mutant (ssRNA)
RNA: GGGAGUUCUACAGUCCGACGAUCCCUGCCAUCCAGUUCCCCCUCCAAGAAGCAAGUACCGAAACCACCUGCUUACGCAUUUUCCGAGAUUGGCCACAAAUUUAUAAACAAAUGUAUAUAUUCCUUUCCCCCUACACAAACGGUCAACAGAGGAUUGAGCAUCA

In this assay the target is T1, UNK ZnF1-6 (called full-length). Description: nsRBNS (natural sequence RNA bind-n-seq); RBNS binding buffer (assumed for nsRBNS): 25 mM Tris pH 7.5, 150 mM KCl, 3 mM MgCl2, 0.01% Triton X-100, 500 ug/ml BSA, 20 U/ml SUPERase-In, 4 C; UNK is unkempt and MSI1 is Musashi-1; names of the RNAs are library labels; protein concentration not given here; high values mean tight binding.
In the case of B1, the binding signal amounted to 0.651 enrichment R.

On to B2, for which the binding signal worked out at 22.5 enrichment R.

Molecule B3 gave a binding signal of 7.43 enrichment R.

As to B4, the binding signal came out at 0.967 enrichment R.

In turn, B5 came in with a binding signal of 12.9 enrichment R.

Take B6: the binding signal came out at 0.956 enrichment R.

Regarding B7, the binding signal is 11.3 enrichment R.

With B8, the binding signal amounted to 0.568 enrichment R.

The molecule B9 gave a binding signal of 7.97 enrichment R.

B10 yielded a binding signal of 0.947 enrichment R.

As for B11, the binding signal stood at 6.28 enrichment R.

In turn, B12 showed a binding signal of 0.748 enrichment R.

B13 showed a binding signal of 1.84 enrichment R.

As for B14, the binding signal was found to be 1.51 enrichment R.
